Bioassay records (PubChem)
CYP2C19 act = activators of human cytochrome P450 2C19 | P33261 | recombinant CYP2C19, luciferin-H EGE luminescence; active compounds read high; 0 = fully inhibited enzyme, 1 = untreated enzyme | activation factor at 5 µM | 96,000 tested, under 10 active | AID 1025;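 active means activation factor of at least 2 at 5 µM in the primary screen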;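 further: 0 = wells with 2.5 mM tranylcypromine and 1 = vehicle-only wells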
CYP2C19 inh = blocks human cytochrome P450 2C19 | 21% of 96,000 active | CYP2C19 Supersomes, luciferin-H EGE luminescence, 30 min | P33261 | inhibition, % at 5 µM | AID 778;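 active means CYP2C19 inhibition above a set limit at 5 µM in the primary screen, cut at about 50% in these data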;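 further: plate controls were negative control wells for no effect and 2.5 mM tranylcypromine positive control for full effect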
Cav32 inh = inhibitors of human Cav3.2 T-type calcium channel. O95180. Cav3.2-expressing cells, Fluo-4 calcium fluorescence FDSS; active compounds read low. B-score at 10 µM. 4% of 100,000 active;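 active means single-dose well whose peak fluorescence ratio is a statistical outlier from its plate by either plate-standardised score or position-corrected B-score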
Target sequence (O95180 whole entry, looked up): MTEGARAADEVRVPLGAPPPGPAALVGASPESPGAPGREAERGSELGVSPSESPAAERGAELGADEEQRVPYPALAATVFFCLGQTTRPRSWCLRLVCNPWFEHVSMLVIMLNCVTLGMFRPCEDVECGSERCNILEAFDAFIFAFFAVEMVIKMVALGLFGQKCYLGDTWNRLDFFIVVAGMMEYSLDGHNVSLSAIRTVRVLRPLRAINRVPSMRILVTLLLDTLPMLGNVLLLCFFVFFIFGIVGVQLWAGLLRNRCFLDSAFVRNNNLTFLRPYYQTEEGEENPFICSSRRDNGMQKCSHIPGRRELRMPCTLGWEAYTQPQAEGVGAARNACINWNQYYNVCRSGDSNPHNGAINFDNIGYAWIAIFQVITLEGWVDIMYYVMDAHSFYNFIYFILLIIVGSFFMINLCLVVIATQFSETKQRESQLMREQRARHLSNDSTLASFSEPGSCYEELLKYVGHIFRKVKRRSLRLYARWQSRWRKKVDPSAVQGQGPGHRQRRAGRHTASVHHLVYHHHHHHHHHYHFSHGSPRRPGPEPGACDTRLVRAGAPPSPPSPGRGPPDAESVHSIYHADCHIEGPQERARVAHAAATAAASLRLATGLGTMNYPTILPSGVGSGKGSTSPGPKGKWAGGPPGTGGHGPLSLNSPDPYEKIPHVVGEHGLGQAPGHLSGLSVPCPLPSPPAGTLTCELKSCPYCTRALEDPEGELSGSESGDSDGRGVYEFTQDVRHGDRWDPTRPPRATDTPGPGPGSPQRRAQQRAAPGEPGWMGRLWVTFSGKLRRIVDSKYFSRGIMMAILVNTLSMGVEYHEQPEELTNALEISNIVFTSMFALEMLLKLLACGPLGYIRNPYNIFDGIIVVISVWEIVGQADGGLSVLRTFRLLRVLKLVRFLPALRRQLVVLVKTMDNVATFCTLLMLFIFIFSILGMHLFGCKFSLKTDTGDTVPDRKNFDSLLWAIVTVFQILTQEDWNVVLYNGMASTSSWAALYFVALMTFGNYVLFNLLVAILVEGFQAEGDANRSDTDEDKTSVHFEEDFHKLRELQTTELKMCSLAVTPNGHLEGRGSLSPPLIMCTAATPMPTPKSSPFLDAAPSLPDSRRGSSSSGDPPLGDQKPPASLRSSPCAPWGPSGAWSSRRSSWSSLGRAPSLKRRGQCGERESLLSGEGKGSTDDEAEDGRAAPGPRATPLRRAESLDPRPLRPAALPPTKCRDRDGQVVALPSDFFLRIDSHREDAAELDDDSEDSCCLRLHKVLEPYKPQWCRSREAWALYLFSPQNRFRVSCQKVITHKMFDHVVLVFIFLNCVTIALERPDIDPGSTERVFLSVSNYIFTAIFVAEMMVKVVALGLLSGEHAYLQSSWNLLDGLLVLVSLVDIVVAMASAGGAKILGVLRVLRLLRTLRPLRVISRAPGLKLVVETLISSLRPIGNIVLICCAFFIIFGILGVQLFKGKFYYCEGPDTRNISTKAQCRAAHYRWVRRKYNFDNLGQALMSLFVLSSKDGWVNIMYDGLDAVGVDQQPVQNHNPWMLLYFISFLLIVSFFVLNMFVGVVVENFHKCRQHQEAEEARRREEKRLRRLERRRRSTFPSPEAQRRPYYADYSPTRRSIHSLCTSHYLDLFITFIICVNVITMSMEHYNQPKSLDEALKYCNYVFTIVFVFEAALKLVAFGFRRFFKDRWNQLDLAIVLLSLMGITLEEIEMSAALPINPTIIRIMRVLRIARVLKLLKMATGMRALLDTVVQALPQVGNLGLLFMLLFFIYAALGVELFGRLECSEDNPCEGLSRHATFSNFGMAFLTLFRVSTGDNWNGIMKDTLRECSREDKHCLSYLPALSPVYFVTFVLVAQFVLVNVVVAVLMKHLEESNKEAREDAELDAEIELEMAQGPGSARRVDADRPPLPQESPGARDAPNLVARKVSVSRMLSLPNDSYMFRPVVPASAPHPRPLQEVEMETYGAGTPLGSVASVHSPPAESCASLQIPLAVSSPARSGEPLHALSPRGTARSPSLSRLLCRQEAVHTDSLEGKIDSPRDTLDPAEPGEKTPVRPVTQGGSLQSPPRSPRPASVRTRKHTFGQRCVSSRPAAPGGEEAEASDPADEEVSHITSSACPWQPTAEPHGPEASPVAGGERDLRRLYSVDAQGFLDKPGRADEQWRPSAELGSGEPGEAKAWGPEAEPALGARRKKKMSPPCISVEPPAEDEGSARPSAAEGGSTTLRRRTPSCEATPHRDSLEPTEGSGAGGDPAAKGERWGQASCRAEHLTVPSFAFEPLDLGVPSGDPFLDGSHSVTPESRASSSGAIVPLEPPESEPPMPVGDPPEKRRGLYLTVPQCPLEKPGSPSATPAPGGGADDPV
CYP2C9 act = increases human cytochrome P450 2C9 activity; activation factor at 5 µM; recombinant CYP2C9, luciferin-H conversion, luminescence; active compounds read high; factor 1 = untreated enzyme, 0 = blocked; 1.4% of 96,000 active; P11712;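 active means activation factor of 2 or more for CYP2C9 at a 5 µM dose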;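 further: 0 = sulfaphenazole-blocked wells and 1 = vehicle-only wells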
CYP2C9 inh = blocks human cytochrome P450 2C9; AID 777; CYP2C9 Supersomes, luciferin-H conversion, luminescence; P11712; 20% of 96,000 active; inhibition, % at 5 µM;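 active means blocking of liver enzyme CYP2C9 beyond about 50% at 5 µM, limit read from the data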
Active calls of the source: *; nt = not tested or not shown. Most compounds without a hit are left out; they make up all but 27% or so of the library.

SMILES	CYP2C19 act	CYP2C19 inh	Cav32 inh	CYP2C9 act	CYP2C9 inh
CC(C)OCCCN1C=C2C(=O)C(C)(OC(=O)CCc3ccccc3)C(=O)C=C2C=C1c1ccc(C#N)cc1 (centres undefined)	nt	nt	0.39	nt	nt
CCOc1cc(C)nc(NCCc2ccc(OC)c(OC)c2)n1	0.3	66*	-0.98	0.8	21
COc1ccc(C2c3c(oc4ccccc4c3=O)C(=O)N2Cc2ccncc2)cc1OC (centres undefined)	nt	nt	1.1	nt	nt
O=C(CCn1nc(-c2ccccc2)ccc1=O)N1CCOCC1	0.7	26	nt	1	-4
COc1cccc(-c2nnc3sc(-c4ccc(C)cc4)nn23)c1	0.9	13	nt	0.7	28
COc1ccc(-c2cc(C(=O)N/N=C/c3ccc(OC)c(COCC(F)(F)C(F)F)c3)c3ccccc3n2)c(OC)c1	0.2	79*	-2.1	0.1	88*
CCOC(=O)c1sc(Nc2cccc(C)c2C)nc1C	0.9	11	nt	0.3	70*
CCOC(=O)C1CCN(c2c(Nc3ccc4c(c3)OCCO4)c(=O)c2=O)CC1	0.8	20	-0.042	0.8	17
O=C(Cn1nc(-c2ccc(Cl)cc2)c2ccccc2c1=O)Nc1cccnc1	1	2	-2.3	0.4	59*
COc1ccc(S(=O)(=O)N(CCc2ccccc2)CC(=O)NC(C)C)cc1	0.4	56*	0.2	0.4	58*
O=C(Nc1ccccc1)N(CCCN1CCOCC1)Cc1ccccc1F	0.9	13	1.5	0.8	25
Cc1ccc(/C=C/C(=O)N2CC(C)CC(C)C2)o1 (centres undefined)	0.7	28	0.44	0.7	26
COC(=O)c1ccc(NC(=O)CSCc2ccccc2C)cc1	0.1	94*	-2.8	0.1	92*
CCCCNS(=O)(=O)c1ccc2nc(SCC(=O)Nc3sccc3C#N)[nH]c2c1	0.3	69*	-3.5*	0	97*
COc1ccc(CC(=O)NCCN2CCCC2)cc1	1	2	1.2	0.9	5
Cc1ccc(NCCC(=O)c2cccc([N+](=O)[O-])c2)c(C)c1	0.2	75*	-1.8	0.6	38
CC(=O)c1ncnn1CC(=O)c1ccc(Cl)cc1Cl	0.4	61*	-0.02	0.7	32
CCOc1ccc2[nH]c(=O)c(CN(Cc3cccs3)Cc3nnnn3C(C)(C)C)cc2c1	1	4	-1.8	1	2
O=C(c1cc2sccc2n1Cc1ccccc1)N1CCCc2ccccc21	0.1	88*	-6.8*	0.1	95*
CC(C)c1[nH]nc2c1C(c1ccc(OC(=O)c3ccco3)cc1)C(C#N)=C(N)O2 (centres undefined)	0.3	74*	-0.077	0.3	73*
CC(=O)c1c(C)[nH]c(C(=O)N2CCN(c3ccc(F)cc3)CC2)c1C	0.3	71*	0.95	1	0
COc1ccc(OC)c2[nH]c(=O)c(CCNS(=O)(=O)c3ccc(C)cc3)cc12	0.7	31	nt	0.3	68*
CN(C=O)CP(=O)(O)CN1CCCCC1	1.2	-19	nt	1.2	-20
COc1ccc(CCNC(=O)c2c(O)c3cccc4c3n(c2=O)CC4)cc1OC	0.4	55*	-0.24	0.3	72*
COc1ccc(-c2nnc(N3CCCCC3)c3ccccc23)cc1	0.6	42	-4.6*	0.7	33
SMILES	CYP2C19 act	CYP2C19 inh	Cav32 inh	CYP2C9 act	CYP2C9 inh
Clc1ccccc1C1SCC2Nc3ccccc3CN21 (centres undefined)	0.1	87*	-0.95	0.5	53*
O=C(NCCc1ccc(F)cc1)c1cccs1	nt	nt	0.92	nt	nt
CC1CCCCN1S(=O)(=O)c1ccc(NC(=O)CSc2nnnn2C)cc1 (centres undefined)	1	4	nt	0.7	28
CCCCNC(=O)c1cc2c(=O)n3cccc(C)c3nc2n(CCN2CCOCC2)c1=N	1.1	-6	nt	0.9	9
NC(=O)C1CCN(c2nnnn2-c2ccccc2)CC1	0.6	42	0.88	0.9	10
CCOc1ccc2[nH]c(=O)c(C(c3nnnn3Cc3ccco3)N3CCCC(C)C3)cc2c1 (centres undefined)	0	96*	-5.9*	0.2	79*
O=C(CCC(=O)N(CC(=O)NC1CCCC1)Cc1ccc2c(c1)OCO2)Nc1ccccn1	0.6	39	0.55	0.1	89*
O=C(CN1c2cccc3cccc(c23)S1(=O)=O)N1CCOCC1	0.7	25	0.62	0.9	13
COc1ccc(C2=NN3C(C2)c2ccccc2OC32C(=O)N(C)c3ccccc32)cc1 (centres undefined)	1	5	nt	0.9	15
Cc1ccc(NS(=O)(=O)c2cc(C(=O)O)ccc2Cl)cc1	0.8	23	-0.36	0.7	29
COc1ccc(C(=O)Nc2oc(-c3ccccc3)c(-c3ccccc3)c2C#N)cc1OC	0.8	24	-2.9	0.3	74*
COc1ccccc1-n1c(=S)sc2c(=O)n(Cc3ccco3)c(SC)nc21	0.4	64*	-1.8	0.2	76*
CCO[C@H]1OC(C(=O)NCc2ccccc2)=C[C@@H](c2ccccc2)[C@@H]1CCCO	nt	nt	1.2	nt	nt
CCn1cc(S(=O)(=O)CC(=O)Nc2ccc(OC)cc2)c2ccccc21	0.4	56*	9.2e-05	0.5	48
Cc1cc(=O)[nH]c(SCCCOc2ccc(F)cc2)n1	0.9	14	0.52	1	1
O=S(=O)(c1ccc(Cl)cc1)N1CCN(C2CCN(Cc3ccccc3)CC2)CC1	0.9	8	0.76	0.9	5
COc1ccccc1N1CCN(C(=O)c2c(-c3ccccc3)noc2C)CC1	0.4	55*	-1.7	0.7	28
COc1ccc(OC)c(-c2nnc(SCC(=O)N3CCCc4ccccc43)o2)c1	0	98*	nt	0.7	26
Cc1nc(-c2cccc(S(=O)(=O)N3CCCC(C)C3)c2)cs1 (centres undefined)	0.9	14	-2.7	0.7	28
Cc1nnc2sc(-c3ccncc3)nn12	0.9	13	-0.084	1	-1
Cc1cc(C)nc(NC(=O)NS(=O)(=O)N2CCCCCC2)n1	1.1	-7	-0.66	1.1	-12
COc1cc(CNn2nnnc2N)ccc1OCc1c(Cl)cccc1Cl	0.4	62*	-0.11	0.8	19
COC(=O)c1ccc(OC)c(CSc2nnc(-c3ccc(C(C)(C)C)cc3)o2)c1	0.1	90*	-3.8	0.2	84*
Cc1ccc(-c2nnn(CC(=O)Nc3ccccc3N3CCOCC3)n2)cc1	0.7	26	-0.018	0.2	79*
O=C(CCCCCN1C(=O)C2C3C=CC(C3)C2C1=O)Nc1nccs1 (centres undefined)	1.1	-8	0.16	0.8	22
COc1cc(/C=C2\SC(c3ccc(C)cc3)=NC2=O)cc(OC)c1O	0.3	71*	0.033	0.2	82*
Cc1cc(C)n(Cc2ccc(C(=O)NCCC3=CCCCC3)o2)n1	0.6	41	0.89	0.8	18
COc1ccc(CCNS(=O)(=O)c2ccccc2)cc1OC	0.7	34	0.42	0.7	33
CC(C)(C)NS(=O)(=O)c1ccc(NS(=O)(=O)c2ccc(F)cc2)cc1	0.6	38	-2.3	0.1	93*
Cc1ccc(C(=O)C(OC(=O)CN2C(=O)c3ccccc3C2=O)c2ccccc2)cc1C (centres undefined)	0.7	26	-5.1*	2*	-96
